Among the test systems are SK-MEL-2 melanoma; SN12C renal; UO-31 renal; TK-10 renal; ACHN renal; CAKI-1 renal; A498 renal; CCRF-CEM leukemia; MOLT-4 leukemia; RPMI-8226 leukemia; OVCAR-8 ovarian; OVCAR-5 ovarian; OVCAR-4 ovarian; SK-OV-3 ovarian; IGROV1 ovarian; OVCAR-3 ovarian; HS 578T breast; NCI/ADR-RES ovarian; EKVX NSCLC; SR leukemia.
Common to all, as to test: NCI-60 one-dose screen, 48 h (100 = growth as untreated, 0 = no growth, -100 = all killed)
Common to all, as to details: 10 µM unless noted

Compounds without any hit were thinned out: in the full panel of roughly 83,000, 20% have a hit.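 In brief: 96-well plates, 48 h treatment, single concentration, percent growth endpoint.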 A number with no mark means an inactive call. Active and inactive are the calls of the source. How the source made its calls: active means growth percent below 10; inactive means the rest.

Take `CCCCN(CCCC)CCCn1c(-c2ccccc2)ccc1-c1ccccc1`: the growth in the test with SK-MEL-2 melanoma is 93.5%; in the test with SN12C renal, 70.7%; with UO-31 renal it was 56.9%; in the test on TK-10 renal it was 83.1%; with ACHN renal, 62.9%; with CAKI-1 renal, 59.8%. Moreover, the growth with A498 renal is 59.3%; in the test on CCRF-CEM leukemia, 44.3%; in the test with MOLT-4 leukemia, 55%; in the test with RPMI-8226 leukemia, -2.32% (active); in the test on OVCAR-8 ovarian, 82.4%; in the test with OVCAR-5 ovarian, 73.4%. The growth was 37% with OVCAR-4 ovarian; 81.3% in the test on SK-OV-3 ovarian; 64.5% with IGROV1 ovarian; 59.2% with OVCAR-3 ovarian; 82.7% in the test on HS 578T breast; 65.1% in the test on NCI/ADR-RES ovarian.

Consider `COc1ccc(-c2nc(SCC(=O)Nc3ccc(C(=O)/C=C/c4ccc(Cl)cc4)cc3)[nH]c(=O)c2C#N)cc1`, for which the growth is 100% in the test with SK-MEL-2 melanoma; 95.7% in the test with EKVX NSCLC; 89.1% in the test with UO-31 renal; 102% in the test on TK-10 renal; 82.8% in the test with CAKI-1 renal; 94.2% in the test on CCRF-CEM leukemia. For the same compound, the growth in the test on MOLT-4 leukemia was 84.4%; in the test with SR leukemia, 72.3%; in the test on RPMI-8226 leukemia, 98.3%; in the test on OVCAR-8 ovarian, 106%; in the test with OVCAR-5 ovarian it was 109%; with OVCAR-4 ovarian, 99.8%. The growth was 96.2% in the test on SK-OV-3 ovarian, 111% in the test on IGROV1 ovarian, 81.3% with HS 578T breast and 102% in the test with NCI/ADR-RES ovarian.

Take `COc1ccc(C2CC(c3ccc(Cl)cc3)=NN2/C=C2\SC(=S)N(NC(=O)Cc3ccccc3Nc3c(Cl)cccc3Cl)C2=O)cc1` (stereo not drawn): the growth with SK-MEL-2 melanoma is 80.5%; in the test with SN12C renal, 48.5%; in the test with UO-31 renal, -30.2% (active); in the test with TK-10 renal, 52.9%; in the test on ACHN renal, -34.3% (active); in the test with CAKI-1 renal, 62.8%. Further, the growth in the test with A498 renal is 72%; with CCRF-CEM leukemia, 38.3%; with MOLT-4 leukemia it was 13.5%; in the test with SR leukemia it was 16.8%; in the test with RPMI-8226 leukemia, 71.9%; in the test on OVCAR-8 ovarian, 23.3%. Further, the growth with OVCAR-5 ovarian is 86.3%; with OVCAR-4 ovarian, 74.7%; in the test on SK-OV-3 ovarian, 77.9%; in the test with IGROV1 ovarian, 38.9%; in the test with OVCAR-3 ovarian it was 84.4%; with HS 578T breast, 75.6%. In addition, the growth in the test on NCI/ADR-RES ovarian is 82%.

As for `CC(C)(CCCN=C(N)Nc1ccc(Cl)cc1)c1ccc(F)cc1`, the growth with SK-MEL-2 melanoma was 94.6%; with EKVX NSCLC, 71.7%; in the test on UO-31 renal, 58.5%; with TK-10 renal it was 72.4%; in the test with CAKI-1 renal, 74.7%; with A498 renal it was 77.6%. The growth was 53.7% in the test on CCRF-CEM leukemia; 37.7% in the test with MOLT-4 leukemia; -13.6% (active) with SR leukemia; 11% with RPMI-8226 leukemia; 87.3% in the test on OVCAR-8 ovarian; 75.8% in the test with OVCAR-5 ovarian. The growth in the test on OVCAR-4 ovarian was 54.4%; with SK-OV-3 ovarian, 94.7%; in the test with IGROV1 ovarian, 55.2%; in the test on OVCAR-3 ovarian it was 71.2%; in the test on HS 578T breast it was 83.2%; with NCI/ADR-RES ovarian, 73.8%.

In the case of `CCN(CC)c1ccc(-c2cc(-c3cc(OC)c(OC)c(OC)c3)nc(N3CCOCC3)c2C#N)cc1`, the growth in the test with EKVX NSCLC is 36.3%; with SN12C renal it was 36.4%; in the test on UO-31 renal, 5.65% (active); with TK-10 renal, 49.4%; with ACHN renal, 19.5%; in the test on CAKI-1 renal it was 1.28% (active). In addition, the growth was 34.5% in the test with A498 renal; 18.8% with MOLT-4 leukemia; -8.39% (active) with SR leukemia; -33.1% (active) with RPMI-8226 leukemia; -28.4% (active) in the test with OVCAR-8 ovarian; 5.94% (active) in the test on OVCAR-5 ovarian. Besides, the growth with OVCAR-4 ovarian was 38.2%; in the test with SK-OV-3 ovarian it was 51.8%; with IGROV1 ovarian it was 19.5%; in the test on OVCAR-3 ovarian, 32.8%; with HS 578T breast it was 55.8%; in the test with NCI/ADR-RES ovarian it was 27.6%.

Consider `N#CN1CC[C@H](C(=O)Nc2cc3cc(C(N)=O)ccc3cn2)C1`, for which the growth in the test with SK-MEL-2 melanoma is -64.3% (active); with UO-31 renal, 17.7%; in the test on TK-10 renal, -17.7% (active); in the test on ACHN renal it was 6.51% (active); with CAKI-1 renal, 11.9%; in the test with A498 renal it was -34.4% (active). Moreover, the growth in the test on CCRF-CEM leukemia is 7.66% (active); in the test on MOLT-4 leukemia, -18.1% (active); in the test with SR leukemia, 0.903% (active); in the test on RPMI-8226 leukemia, 8.19% (active); with OVCAR-8 ovarian, 1.62% (active); in the test on OVCAR-5 ovarian it was 5.15% (active). The growth with OVCAR-4 ovarian is 4.32% (active); in the test on SK-OV-3 ovarian, -10.2% (active); in the test with IGROV1 ovarian, 15.7%; in the test on OVCAR-3 ovarian, -14.4% (active); in the test on HS 578T breast it was -0.591% (active); with NCI/ADR-RES ovarian, 1.36% (active).

With `CCOC(=O)c1c(C(=O)OCC)c2cc(-c3ccn4c(C(=O)c5ccccc5)c(C(=O)OCC)c(C(=O)OCC)c4c3)ccn2c1C(=O)c1ccccc1`, the growth in the test on SK-MEL-2 melanoma was 89.8%; in the test with SN12C renal it was 93.6%; in the test with UO-31 renal, 66.6%; in the test with TK-10 renal it was 112%; with ACHN renal, 96.3%; with A498 renal, 86.8%. The growth in the test with CCRF-CEM leukemia was 72.9%; in the test with MOLT-4 leukemia, 68.1%; in the test with SR leukemia, 90.4%; in the test with RPMI-8226 leukemia, 50.6%; in the test on OVCAR-8 ovarian, 71.8%; with OVCAR-5 ovarian, 130%. Moreover, the growth was 89.2% with OVCAR-4 ovarian; 109% in the test on SK-OV-3 ovarian; 82.3% in the test on IGROV1 ovarian; 95% in the test on OVCAR-3 ovarian; 80.7% in the test on HS 578T breast; 89.5% in the test with NCI/ADR-RES ovarian.

As to `N#CN1CCC[C@H]1C(=O)N1CCc2c(-c3[nH]nc4ncccc34)cccc21`, the growth in the test with SK-MEL-2 melanoma was 3.74% (active); with UO-31 renal, 2.24% (active); in the test on TK-10 renal, -15.6% (active); with ACHN renal it was 6.01% (active); in the test with CAKI-1 renal, -32.8% (active); with A498 renal, -36.5% (active). The growth is 17.5% with CCRF-CEM leukemia; 7.28% (active) in the test with MOLT-4 leukemia; 6.84% (active) in the test on SR leukemia; 18.1% with RPMI-8226 leukemia; 1.11% (active) in the test with OVCAR-8 ovarian; 56.3% in the test on OVCAR-5 ovarian. The growth in the test on OVCAR-4 ovarian was 18.5%; in the test on SK-OV-3 ovarian it was -1.17% (active); in the test on IGROV1 ovarian it was 17.1%; in the test with OVCAR-3 ovarian, -32% (active); with HS 578T breast, -2.6% (active); in the test with NCI/ADR-RES ovarian, 8.38% (active).

For the origin of these results see PubChem BioAssay (NCI).
